This is part of a sample that, as a whole, favours compounds with a hit. Of some 83,000 tested, about 20% had one in any assay.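 Note: values are percent growth. 100 is the growth of untreated cells, values between 100 and 0 indicate rising inhibition; between -100 and 0 indicates cell death.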 Values without a mark were called inactive. The source made the active and inactive calls. The calls were made as follows: active = growth percent below 10; inactive = the rest.

Among the test systems are 786-0 renal; MALME-3M melanoma; MDA-MB-231 breast; SF-268 CNS; SF-295 CNS; UACC-257 melanoma; UACC-62 melanoma; SK-MEL-2 melanoma; EKVX NSCLC; SN12C renal; UO-31 renal; TK-10 renal; CAKI-1 renal; A498 renal; OVCAR-8 ovarian; OVCAR-5 ovarian; IGROV1 ovarian; OVCAR-3 ovarian; HS 578T breast; NCI/ADR-RES ovarian.
Assay in all cases: NCI-60 one-dose screen, 48 h (100 = growth as untreated, 0 = no growth, -100 = all killed)
Common to all, as to conditions: 10 µM

Regarding `O=C(CC(=O)Nc1ccc(Oc2ncnc3scc(Nc4n[nH]c(=S)s4)c23)cc1)Nc1ccc(Cl)cc1`, the growth in the assay with 786-0 renal is 101%; with MALME-3M melanoma, 109%; with MDA-MB-231 breast, 73.8%; in the assay with SF-268 CNS it was 85%; in the assay with SF-295 CNS it was 99.6%; with UACC-257 melanoma, 104%. For the same compound, the growth is 53.6% in the assay on UACC-62 melanoma; 98.3% in the assay with SK-MEL-2 melanoma; 75.6% in the assay with EKVX NSCLC; 88.1% with SN12C renal; 47% in the assay with UO-31 renal; 137% with TK-10 renal. Besides, the growth was 62.9% in the assay on CAKI-1 renal; 108% with A498 renal; 93.5% with OVCAR-8 ovarian; 79% in the assay on OVCAR-5 ovarian; 62.2% with IGROV1 ovarian; 82.7% in the assay with OVCAR-3 ovarian. The growth with HS 578T breast was 86%; with NCI/ADR-RES ovarian, 89.6%.
Regarding `C#C[C@]1(O)CC[C@H]2[C@@H]3CC=C4c5sc(Nc6ccc(C(F)(F)F)cn6)nc5CC[C@]4(C)[C@H]3CC[C@@]21C`, the growth with 786-0 renal is -72.4% (active); in the assay with MALME-3M melanoma, -13.1% (active); with MDA-MB-231 breast it was -34.2% (active); in the assay with SF-268 CNS it was 23.2%; in the assay with SF-295 CNS, -68.8% (active); with UACC-257 melanoma, -3.66% (active). Moreover, the growth was -45.9% (active) in the assay on UACC-62 melanoma; -26.8% (active) in the assay on SK-MEL-2 melanoma; -3.2% (active) in the assay on EKVX NSCLC; 7.3% (active) in the assay with SN12C renal; -23.8% (active) in the assay with UO-31 renal; 12.9% with TK-10 renal. Further, the growth is 0.3% (active) with CAKI-1 renal; -15.8% (active) in the assay with A498 renal; -8.07% (active) in the assay on OVCAR-8 ovarian; 9.25% (active) in the assay with OVCAR-5 ovarian; 8.57% (active) in the assay on IGROV1 ovarian; -35.8% (active) in the assay on OVCAR-3 ovarian. For the same compound, the growth is -6.11% (active) in the assay with HS 578T breast and -19.9% (active) in the assay with NCI/ADR-RES ovarian.
Regarding `O=C(CSc1nc2ccccc2c(=O)n1-c1ccc(Cl)cc1)Nc1ccc(-c2nc3ccccc3[nH]2)cc1`, the growth in the assay with 786-0 renal was -76.9% (active); with MALME-3M melanoma, -78.1% (active); in the assay with MDA-MB-231 breast, -14.8% (active); in the assay with SF-268 CNS it was -33.3% (active); in the assay with SF-295 CNS, -7.28% (active); with UACC-257 melanoma, 13.3%. Besides, the growth in the assay on UACC-62 melanoma was -12.1% (active); in the assay on SK-MEL-2 melanoma it was 82.1%; with EKVX NSCLC, 27.4%; with SN12C renal, -37.2% (active); in the assay on UO-31 renal, -39.1% (active); in the assay on TK-10 renal, -31.9% (active). Further, the growth with CAKI-1 renal is -67.9% (active); in the assay with A498 renal, 109%; in the assay on OVCAR-8 ovarian it was -17.8% (active); with OVCAR-5 ovarian, 67.8%; with IGROV1 ovarian, 53.2%; with OVCAR-3 ovarian it was -35.5% (active). Besides, the growth was -27.4% (active) in the assay with HS 578T breast and -3.44% (active) in the assay on NCI/ADR-RES ovarian.
As for `Cc1cc(N=C2NC(=O)/C(=C/c3cc(C(C)(C)C)c(O)c(C(C)(C)C)c3)S2)n[nH]1`, the growth in the assay with 786-0 renal was 12%; in the assay on MALME-3M melanoma it was 19.2%; in the assay on MDA-MB-231 breast, 22.8%; in the assay with SF-268 CNS, 32.7%; in the assay with SF-295 CNS it was -0.721% (active); with UACC-257 melanoma, 4.76% (active). Also, the growth in the assay on UACC-62 melanoma is 8.86% (active); in the assay on SK-MEL-2 melanoma it was -27.6% (active); in the assay on EKVX NSCLC it was 2.77% (active); with SN12C renal it was 16.6%; in the assay with UO-31 renal it was 16.7%; in the assay on TK-10 renal, -11.6% (active). Moreover, the growth was 12.4% in the assay with CAKI-1 renal; -8.54% (active) in the assay on A498 renal; 8.93% (active) with OVCAR-8 ovarian; 36.6% in the assay on OVCAR-5 ovarian; 14.4% with IGROV1 ovarian; 9.43% (active) in the assay on OVCAR-3 ovarian. The growth is -3.19% (active) with HS 578T breast and 5.91% (active) in the assay with NCI/ADR-RES ovarian.
`COc1ccc(-n2c(SCC(=O)NNS(=O)(=O)c3ccccc3)nc3ccc(Cl)cc3c2=O)cc1`: the growth in the assay with 786-0 renal was 101%; with MALME-3M melanoma, 117%; with MDA-MB-231 breast it was 89.3%; with SF-268 CNS it was 102%; in the assay on SF-295 CNS, 102%; in the assay on UACC-257 melanoma it was 117%. Moreover, the growth with UACC-62 melanoma is 77%; in the assay on SK-MEL-2 melanoma it was 100%; with EKVX NSCLC, 95.6%; in the assay on SN12C renal, 94.1%; in the assay on UO-31 renal it was 63.5%; with TK-10 renal, 109%. The growth is 80.4% with CAKI-1 renal; 90% in the assay on A498 renal; 101% in the assay with OVCAR-8 ovarian; 102% with OVCAR-5 ovarian; 103% with IGROV1 ovarian; 105% with OVCAR-3 ovarian. The values for the growth in the assay on HS 578T breast and with NCI/ADR-RES ovarian were 99.7% and 105%, respectively.
`COc1ccc(Cc2nn(CC(=O)N/N=C/c3ccc(Br)cc3)c(=O)c3c(C)noc23)cc1`: the growth was -53.2% (active) in the assay on 786-0 renal; -8.55% (active) in the assay on MALME-3M melanoma; 21.1% in the assay with MDA-MB-231 breast; 37.3% in the assay on SF-268 CNS; -4.74% (active) in the assay with SF-295 CNS; 72.2% with UACC-257 melanoma. Besides, the growth in the assay on UACC-62 melanoma is 54.3%; in the assay with SK-MEL-2 melanoma, 7.39% (active); in the assay with EKVX NSCLC it was 55.1%; in the assay on SN12C renal, 12.4%; with UO-31 renal, -15.7% (active); in the assay with TK-10 renal, -0.687% (active). In addition, the growth with CAKI-1 renal was 21.4%; in the assay with A498 renal, 21.3%; with OVCAR-8 ovarian, 33.9%; with OVCAR-5 ovarian, 59%; with IGROV1 ovarian, 37.6%; with OVCAR-3 ovarian, 28.5%. Further, the growth in the assay on HS 578T breast was 2% (active); with NCI/ADR-RES ovarian, 41.1%.
`COc1cc(C2CC(c3ccccc3)=Nc3c(N)nc(N)nc3N2)ccc1Oc1nc(NCCO)nc(N2CCOCC2)n1` (stereo not given): the growth in the assay with 786-0 renal is 89.2%; in the assay with MALME-3M melanoma it was 93.3%; with MDA-MB-231 breast, 97.1%; with SF-268 CNS, 88.8%; in the assay with SF-295 CNS it was 105%; with UACC-257 melanoma, 101%. The growth in the assay on UACC-62 melanoma is 97.1%; in the assay on SK-MEL-2 melanoma it was 99.7%; in the assay with EKVX NSCLC it was 97.6%; in the assay on SN12C renal it was 94.8%; in the assay on UO-31 renal, 94.2%; in the assay with TK-10 renal, 110%. For the same compound, the growth was 93.9% with CAKI-1 renal; 113% with A498 renal; 102% in the assay on OVCAR-8 ovarian; 107% in the assay with OVCAR-5 ovarian; 93% in the assay on IGROV1 ovarian; 109% with OVCAR-3 ovarian. In addition, the results for the growth with HS 578T breast and with NCI/ADR-RES ovarian were 78.9% and 109%, respectively.
